# Data as given in PubChem BioAssay AID431 (Sanford-Burnham Center for Chemical Genomics, 2006).
# About 1,100 (1.7%) of roughly 63,000 compounds were called active. This excerpt belongs to a sample that is enriched for actives. Entries with a potency or affinity are not part of this list. A number with no mark means an inactive call.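 How the source made its calls: active means compounds whose percent cytotoxicity in the single-dose primary screen, scaled between solvent and toxic-drug controls, exceeds 50; inactive means the rest.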
# Assay: viability loss of HPDE-C7K cells – cell-based, fluorescence, HTS, primary screen (AID 431);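 further: 0% = DMSO solvent wells and 100% = doxorubicin-treated wells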
# Conditions: HPDE-C7K KRASV12 cells, Alamar Blue viability, 48 h; at 10 µM; active compounds read high
row,SMILES,cytotoxicity
1,O=C(c1cccc(-c2nnc(-c3ccccc3)o2)c1)N1CCCCC1,14%
2,Cc1cc(Cl)ccc1OCc1nc(-c2ccc(O)cc2)n[nH]1,86.2% (active)
3,CCC(c1nnnn1C(C)(C)C)N1CCN(c2cc(Cl)ccc2C)CC1 (stereo not given),-6.4%
4,Cn1c(N)c(C(=O)NCc2ccccc2)sc1=S,-2%
5,COc1ccccc1N(CC(=O)N1CCCCCC1)S(C)(=O)=O,-11.5%
6,C=CCNC(=O)c1c(N)n(-c2ccc3c(c2)OCO3)c2nc3ccccc3nc12,-6.4%
7,CC(C)C[C@H](NC(=O)NCc1ccc(Cl)cc1)C(=O)O,5.3%
8,COc1ccc(OCCCC(=O)Nc2ccc3c(c2)OCCO3)cc1,12.2%
9,CN(C)S(=O)(=O)c1ccc2c(c1)c(=O)c(C(=O)N1CCN(c3ccccn3)CC1)cn2C,5%
10,CCOC(=O)C(C)Sc1nc(-c2cccs2)ccc1C#N (stereo not given),59.5% (active)
11,Cc1nc2ccc(N)cc2s1,-7.6%
12,COc1ccc(/C=N/n2cnnc2SCc2ccccc2)cc1,5.9%
13,Cc1cc(C)c2c(c1)cc(C)c1nnc(SCC(=O)Nc3cc(C)on3)n12,22.6%
14,N#Cc1nc(Cc2cccc3ccccc23)oc1NCc1ccco1,63.1% (active)
15,CCOC(=O)Oc1ccc2oc(=O)cc(C)c2c1,10.2%
16,CCc1cc2c(N3CCN(c4ccccc4)CC3)ncnc2s1,91.1% (active)
17,Cc1ccc(S(=O)(=O)NCCC(=O)Nc2nnc(C3CC3)s2)cc1C,5.5%
18,Cc1nn(C)cc1/C=N/O,-2%
19,CCOC(=O)c1sc(NC(=O)CSc2nnnn2-c2ccccc2)nc1C,9.6%
20,O=C(NCCCN1CCCC1=O)C1CCN(S(=O)(=O)N2CCOCC2)CC1,-9.6%
21,O=C(CCCn1c(=S)[nH]c2cc3c(cc2c1=O)OCO3)N1CCN(c2ccccc2)CC1,-7.8%
22,Cc1ccc2[nH]c(=O)c(CN(Cc3ccc4c(c3)OCO4)Cc3nnnn3C3CCCC3)cc2c1,-0.4%
23,COc1cc(C(=O)OC(C)CN2CCN(C)CC2)cc(OC)c1OC (stereo not given),-37.3%
24,O=C(Nc1ccc(F)cc1)N1CCN(C/C=C/c2ccccc2)CC1,25.8%
25,CC(c1ccco1)N(C(=O)C12CC3CC(CC(C3)C1)C2)c1ccccn1 (stereo not given),-19.3%
26,CCC(C)Nc1nc(-c2cccc(OC)c2O)nc2ccccc12 (stereo not given),114% (active)
27,O=C(CN1CCN(c2ccccc2)CC1)Nc1cccc(C(F)(F)F)c1,4.9%
28,O=C1NC(c2ccccc2)(C(F)(F)F)SC2=NCCCN12 (stereo not given),6.7%

row,SMILES,cytotoxicity
1,Cc1ccc(C2C3=C(CC(C)(C)CC3=O)NC3=C2C(=O)CC(C)(C)C3)o1,-0.9%
2,Cc1ccnc(SCC(=O)Nc2oc(-c3ccccc3)c(-c3ccccc3)c2C#N)n1,29.2%
3,Cc1nc(NCC2CCCO2)c2oc3ccccc3c2n1 (stereo not given),6.5%
4,Cc1ccccc1NS(=O)(=O)c1ccc2[nH]cc(C(=O)NCCCN3CCOCC3)c(=O)c2c1,3.9%
5,COc1ccc(CCNC(=O)CSc2nc(N)c3c(C)c(C)oc3n2)cc1OC,4.3%
6,COc1cc2c(O)c3c(c(-c4ccc5c(c4)OCO5)c2cc1OC)C(=O)OC3,99.9% (active)
7,O=C(O)C1C2C=CC3(CN(Cc4ccco4)C(=O)C13)O2 (stereo not given),1.9%
8,CCn1c(=O)c(C(=O)NCCNCCO)c(O)c2ccccc21,13.9%
9,Cc1ccc2oc(-c3ccc(NC(=O)c4ccc5c(c4)OCO5)cc3)nc2c1,85.1% (active)
10,CC(C)(C)OC(=O)N1CCC[C@H]1C(=O)NCC1CCC(C(=O)O)CC1 (stereo not given in full),7.4%
11,CCOC(=O)c1ccc2nc(NC(=O)C(C)C)sc2c1,6.2%
12,COc1ccc2nc3oc(C(=O)N4CCN(c5cccc(Cl)c5)CC4)cc3cc2c1,25.9%
13,CC1(C)NC(=O)N(CC(O)COc2ccccc2C(=O)N2CCCCC2)C1=O (stereo not given),-30.9%
14,O/N=C1/CCCCc2sccc21,-23.7%
15,CC[C@H]1OC(=O)C[C@@H](O)[C@H](C)[C@@H](O[C@@H]2O[C@H](C)C[C@H](N(C)C)[C@H]2O)[C@@H](CC=O)C[C@@H](C)C(=O)C=C[C@]2(C)O[C@H]2[C@@H]1C,76.8% (active)
16,COc1ccc(O)c(-c2cc(-c3cccs3)[nH]n2)c1,34.1%
17,Cc1ccnc(N(C(=O)c2cccs2)C(=O)c2cccs2)c1,-0.7%
18,COc1ccccc1Oc1cc(C#N)c(C#N)cc1-n1nnc2ccccc21,-24.3%
19,Cc1ccc(C)c(S(=O)(=O)C(C#N)c2nc3ccccc3nc2N2CCOCC2)c1 (stereo not given),-1.1%
20,Cn1nnnc1Sc1ncnc2scc(-c3ccccc3)c12,11.1%
21,CC1=C(C(=O)N(C)Cc2ccccc2)C2(CCC(C)CC2)OC1=O (stereo not given),1.3%
22,CCOC(=O)c1cc(-c2ccc(/C=N\n3cnnc3)o2)ccc1Cl,-11%
23,C=C(C)Cn1c(Sc2nc3ccccc3[nH]2)nc2c1c(=O)[nH]c(=O)n2C,21.2%
24,COc1cc(C(C)=O)ccc1OC(=O)C(C)N1C(=O)c2ccccc2C1=O (stereo not given),-5.8%
25,Cc1ccccc1Cn1cc(NC(=O)c2cc3nc(-c4ccco4)cc(C(F)(F)F)n3n2)cn1,30.9%
26,COC(=O)c1sccc1NC(=O)CN1CCN(c2ccc(F)cc2)CC1,10.5%
27,N#CC1=C(N)OC2=C(C(=O)CCC2)C1c1ccc(OC(=O)N2CCOCC2)cc1 (stereo not given),-4.6%
